# Shown are actives, neighbours in structure and some others; about 6.9% of the full set was active somewhere.
# IL-1B inflam inh = qHTS for Inhibitors of Inflammasome Signaling: IL-1-beta AlphaLISA Primary Screen | THP-1 LPS/ATP IL-1B secretion, AlphaLISA, 16 h; active compounds read low | activity change, % at 57.5 µM | 360,000 compounds, 4.7% hits; in the data active = activity change below about -50%; inconclusive = mostly about -30% to -49%; also: % is scaled to controls: 0 for no effect and ±100 for the full control effect
#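 THP-1 cells pretreated 1 hr with compounds (up to 57.5 uM final), then stimulated with LPS (250 ng/mL final) plus ATP (1.25 mM final); secreted IL-1B measured by AlphaLISA after 16 hr, decreased signal indicating inhibition.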
# SW480 rereplic = A quantitative high throughput screen for small molecules that induce DNA re-replication in SW480 colon adenocarcinoma cells; 340,000 compounds, 1.8% hits; SW480 DNA re-replication, Hoechst DNA content imaging, 48 h; AID 624297, 2012; Potency, µM (doses to about 46.1 µM), for the others: at the highest dose re-replication activation, hits mostly activators; also: potency is read from the fitted curve at half-maximal effect; % of control where 0% means no effect; nearly all actives have a fitted effect of over 55% in size
#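 Image-based DNA-content assay: after two days of treatment, nuclei were labelled with the DNA dye Hoechst and imaged, and hits were compounds raising the count of nuclei showing high fluorescence intensity.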
# Vif-A3F inh = qHTS for Inhibitors of Vif-A3F Interactions: qHTS | HeLa A3F-eYFP + Vif (tagged APOBEC3F with the HIV-1 protein that degrades it), YFP fluorescence increase | Potency, µM (doses to about 46.1 µM), inactives show top-dose activity, negative = active | 390,000 compounds, 0.2% hits | AID 602313, 2012; also: potency is read from the fitted curve at half-maximal effect; % of control where 0% means no effect; nearly all actives have a fitted effect of over 65% in size
#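 Fluorescence increase (Ex 488/Em 500-530) after overnight compound treatment at 37 deg C flags inhibition of Vif-driven A3F-eYFP loss in stable HeLa A3F-eYFP/Vif cells seeded overnight beforehand.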
# Vif-APOBEC3G blk = qHTS for Inhibitors of Vif-A3G Interactions: qHTS; 410,000 compounds, 0.076% hits; DNA dC->dU-editing enzyme APOBEC-3G (Homo sapiens), Q9HC16; Potency, µM (highest dose often 46.1 µM), for the others: at the highest dose activity, negative = active, actives largely listed as inhibitors; HeLa A3G-eYFP + Vif (tagged APOBEC3G with the HIV-1 protein that degrades it), YFP fluorescence, overnight; also: potency is read from the fitted curve at half-maximal effect; % is scaled to controls: 0 for no effect and ±100 for the full control effect; nearly all actives have a fitted effect of over 60% in size
# Target sequence (Q9HC16 whole entry, looked up): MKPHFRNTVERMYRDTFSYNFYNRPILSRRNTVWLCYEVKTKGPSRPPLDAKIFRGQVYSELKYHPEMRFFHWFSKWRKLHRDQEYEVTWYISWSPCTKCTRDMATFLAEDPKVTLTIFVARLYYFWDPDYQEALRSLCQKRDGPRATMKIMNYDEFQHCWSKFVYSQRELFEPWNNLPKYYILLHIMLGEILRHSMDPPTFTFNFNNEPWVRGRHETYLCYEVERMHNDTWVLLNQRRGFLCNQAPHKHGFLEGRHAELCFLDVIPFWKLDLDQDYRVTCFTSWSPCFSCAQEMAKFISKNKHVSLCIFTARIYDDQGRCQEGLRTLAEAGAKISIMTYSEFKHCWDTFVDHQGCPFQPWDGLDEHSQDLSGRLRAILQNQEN
#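 HeLa cells stably expressing Vif and C-terminally eYFP-tagged A3G, seeded overnight at 37 deg C, then exposed to compound by pintool overnight at 37 deg C. Rise in yellow fluorescence (Ex 488/Em 500-530, Acumen) marks blocked Vif-driven A3G degradation.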
# Giardia kill = Small Molecules that selectively kill Giardia lamblia: qHTS. 340,000 compounds, 0.15% hits. activity change, % at 7.66 µM, hits read low. Giardia lamblia trophozoite viability; in the data active = activity change below about -80%; inconclusive = between about -30% and that limit;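 also: parasites exposed to compound for two days anaerobically before the ATP read; % is scaled to controls: 0 for no effect and ±100 for the full control effect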
#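 Luminescence from cellular ATP indicates surviving trophozoites (100 cells/well) following 48 hrs anaerobic compound treatment at 37 deg C; signal develops 15-30 min at room temperature.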
# MCF10A rereplic = A quantitative high throughput screen for small molecules that induce DNA re-replication in MCF 10a normal breast cells | Potency, µM (top dose mostly 46.1 µM), inactives show top-dose activity, positive = re-replication, usual class: activators | AID 624296, 2012 | MCF 10A DNA re-replication, Hoechst nuclear intensity, 48 h | 350,000 compounds, 2.9% hits; also: potency is read from the fitted curve at half-maximal effect; % of control where 0% means no effect; nearly all actives have a fitted effect of over 50% in size
# The depositor's hits bear a star; ? = inconclusive; · = not tested or not shown; [ ] = dose if it differs, or a comment. Unless noted, calls follow the shape of the dose curve; as a rule, active = well fitted curve in the direction sought with a large enough effect; inconclusive = small, poorly fitted or top-dose-only effect, or another doubt; inactive = no such curve, though single readings can be large; an effect the other way counts as inactive or inconclusive.
SMILES,IL-1B inflam inh,SW480 rereplic,Vif-A3F inh,Vif-APOBEC3G blk,Giardia kill,MCF10A rereplic
Cc1ccc(/C=C2/NC(=O)N(Cc3ccccc3)C2=O)s1,-14,4%,22µM*,?,5,-3%
Cc1ccc(CNC(=O)c2ccc(N(C)S(=O)(=O)c3ccccc3)cc2)cc1,-15,-1%,7%,0%,48,16%
CCc1cc(/C(Cc2ccccn2)=N\O)c(O)cc1O,-6,?,-4%,-4%,40,0%
CCOc1ccc(NC(=S)N2CCC(C(O)(c3ccccc3)c3ccccc3)CC2)cc1,-17,·,8%,2%,-2,16%
OC(C[n+]1c(Cl)ccc2ccccc21)c1ccccc1 (centres undefined),·,·,·,2%,·,·
C/C(=N\Nc1cc(N2CCCCC2)nc(C)n1)c1ccc(Br)cc1,-51*,?,?,-8%,?,12µM*
O=C(O)c1ccc(/C=C(\c2nc3ccccc3[nH]2)c2nc3ccccc3s2)cc1,-70*,12µM*,-8%,-9%,-22,?
Cc1ccc(N(C)C(=O)c2ccc3c(Cl)c4c(nc3c2)CCC4)cc1C,-65*,?,-15%,-18%,17,?
CC(C)(C)n1ncc2c(=O)n(Cc3ccccc3C#N)cnc21,·,·,·,1%,·,·
COc1ccc(-c2n[nH]c(C)c2-c2cscn2)c(O)c1,-7,1%,-1%,-1%,-10,5%
COc1ccc(OC)c(/C=C/C(=O)Oc2ccc(C(C)=O)cc2)c1,-5,-24%,1%,1%,7,0%
COc1ccc(-c2onc(C)c2-c2cnn(-c3ccccc3)c2)c(O)c1C,9,?,-5%,-25%,8,?
COc1ccc(NC(=O)COc2ccc(N(C)S(=O)(=O)c3ccc(Cl)cc3)cc2)cc1,-52*,5%,-4%,-2%,-23,1%
COc1cc(C(=O)NNC(=O)c2ccc(NC(C)=O)cc2)cc(OC)c1OC,-8,-106%,-9%,0%,7,2%
COc1ccc(N(CC(=O)N2CCC(Cc3ccccc3)CC2)S(C)(=O)=O)cc1,7,5.8µM*,?,5%,?,?
COc1ccc(OCCn2c(NC(=O)c3ccco3)nc3ccccc32)cc1,-20,4.1µM*,3%,1%,-12,12µM*
CC(C)COP(=O)(OCC(C)C)C(Nc1ccccc1)c1ccc2c(c1)OCO2 (centres undefined),-62*,?,4%,-2%,-5,?
COc1ccc(-c2cn[nH]c2-c2ccc(OC)cc2O)cc1,-84*,?,5%,0%,-1,18%
COc1ccccc1NC(=S)N(Cc1ccccc1)Cc1ccccn1,-5,-3%,-1%,-1%,-20,2%
O=C(Nc1ncc2c(n1)-c1ccccc1CC2)c1cccc(Cl)c1,18,?,-2%,?,15,13µM*
COc1ccc(/C=C/C(=O)c2cc(F)ccc2OC(=O)c2ccccc2)cc1OC,?,1.3µM*,0%,?,-1,?
S=C(NNc1ccnc2cc(Cl)ccc12)Nc1ccc(Cl)cc1Cl,-86*,11%,?,-6%,-13,?
COc1ccc(C)cc1NC(=O)c1ccc2nc(Cc3ccccc3)oc2c1,·,·,3%,-3%,·,·
Cc1ccc(-c2nc(-c3cc4cccc(OCc5cccc(F)c5)c4oc3=O)no2)cc1,·,·,8.9µM*,-29%,·,·
C=Cc1ccc(COc2ccc3oc(-c4ccccc4)c(C(=O)OCC)c3c2)cc1,·,·,-1%,2%,·,·
SMILES,IL-1B inflam inh,SW480 rereplic,Vif-A3F inh,Vif-APOBEC3G blk,Giardia kill,MCF10A rereplic
CCc1cccc(NC(=O)c2oc3ccc4c(c3c2C)C(=O)CC(C)(C)O4)c1,·,·,4%,-5%,·,·
O=c1cc(-c2ccccc2)n2c(SCc3ccccc3Cl)nnc2[nH]1,·,·,-1%,3%,·,·
COc1ccc(C(=O)N/N=C/C(Br)=C/c2ccccc2)cc1,-58*,?,1%,3%,-7,?
COc1cccc(/C=N/NC(=O)c2oc3nc(-c4ccccc4)cc(-c4ccco4)c3c2N)c1,-58*,?,?,-28%,6,?
N#CC(=C(O)COC(=O)CCC1CCCCC1)c1nc2ccccc2[nH]1,-98*,12%,-17%,-4%,6,?
Clc1ccc(/C=C/c2nc3ccccc3[nH]2)c(Cl)c1,?,?,-3%,-1%,?,16µM*
Cc1nnc(NC(=O)CCS(=O)(=O)c2ccccc2)s1,-93*,?,-11%,1%,-10,?
COc1cc(-c2cc(C(=O)Nc3ccc(O)cc3)c3ccccc3n2)cc(OC)c1OC,-52*,-3%,2%,-9%,14,8%
COc1ccc(C)c2sc(=NC(=O)c3cccc(N4C(=O)CCC4=O)c3)n(C)c12,46,11%,0%,-2%,24,?
CCN(CC)c1ccc(CNS(=O)(=O)c2cc3c(cc2C)NC(=O)CO3)cc1,·,·,3%,3%,·,·
CCN(C(=O)c1c(C)cc(=O)oc1C)c1ccc2c(c1)OCO2,10,-3%,1%,0%,0,0%
CC(C)(C)c1ccc2c(S(=O)(=O)O)c(C(C)(C)C)ccc2c1,·,2%,·,·,·,0%
Cc1ccc(CN2CCN(CCCc3ccccc3)CC2CCO)cc1 (centres undefined),-27,-6%,-7%,0%,-8,21%
O=C(C1=C[C@H](C2CC2)C[C@H](OCc2ccc(CO)cc2)O1)N1CCN(Cc2ccc3c(c2)OCO3)CC1,0,-14%,5%,5%,-6,23%
COc1ccc(-c2noc(CCC(=O)NCCCN3CCN(c4ccccc4F)CC3)n2)cc1,-23,-8%,11%,8%,-7,23%
COC(=O)c1cc(=O)n(-c2ccccc2)c(=Nc2ccccc2)s1,-58*,?,2%,?,-29,18µM*
Cc1cc(C(=O)Nc2ccc3c(c2)CCC3)ccc1[N+](=O)[O-],-69*,-1%,5%,0%,6,7%
